Results filed as inconclusive are left out. Active and inactive are the calls of the source. How the source made its calls, unless noted: active means hit-call score of the fitted dose curve at least 0.9, where 1 is the maximum; inconclusive means response in the unintended direction; inactive means score below 0.9.
How the values were obtained:
[1] = target: Estrogen-related receptor gamma (Homo sapiens) (UniProt P62508); experiment: ATG_ERRg_TRANS: Attagene TRANS-FACTORIAL HepG2 Assay for human Estrogen-Related Receptor gamma (ERRg) (AID 2282977); conditions: HepG2 Attagene TRANS reporter, ERRg transactivation;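 further: hits increase reporter signal over DMSO so potencies reflect activators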
Chain of Estrogen-related receptor gamma (Homo sapiens) (P62508 whole entry, looked up, the tested form may be a part): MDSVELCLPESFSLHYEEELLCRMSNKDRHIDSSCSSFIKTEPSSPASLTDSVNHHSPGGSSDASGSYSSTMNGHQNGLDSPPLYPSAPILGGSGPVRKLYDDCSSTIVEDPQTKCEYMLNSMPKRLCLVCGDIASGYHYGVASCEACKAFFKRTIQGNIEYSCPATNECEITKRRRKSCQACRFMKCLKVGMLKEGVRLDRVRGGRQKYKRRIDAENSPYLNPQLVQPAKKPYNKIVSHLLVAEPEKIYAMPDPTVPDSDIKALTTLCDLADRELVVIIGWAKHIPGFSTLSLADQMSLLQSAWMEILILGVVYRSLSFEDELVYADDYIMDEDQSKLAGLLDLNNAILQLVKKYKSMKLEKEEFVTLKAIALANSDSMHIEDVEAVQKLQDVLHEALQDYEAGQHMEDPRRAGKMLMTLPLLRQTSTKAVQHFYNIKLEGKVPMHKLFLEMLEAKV
Summary of the method: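 Exogenous NR-Gal4 chimera activity was assessed in HepG2 cells bearing transfected GAL4-UAS reporters. After 24 h dosing, total RNA underwent RT-PCR, fluorescent primer extension and HpaI digestion before capillary electrophoresis, with gain of signal scored against DMSO.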

[2] = target: Glucocorticoid receptor (Homo sapiens) (UniProt P04150); experiment: ATG_GR_TRANS: Attagene TRANS-FACTORIAL HepG2 Assay for human Glucocorticoid Receptor (GR) (AID 2282978); conditions: HepG2 Attagene TRANS GR reporter, mRNA transcription;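 further: activators score as hits since higher reporter transcript over DMSO is fitted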
Chain of Glucocorticoid receptor (Homo sapiens) (P04150 whole entry, looked up): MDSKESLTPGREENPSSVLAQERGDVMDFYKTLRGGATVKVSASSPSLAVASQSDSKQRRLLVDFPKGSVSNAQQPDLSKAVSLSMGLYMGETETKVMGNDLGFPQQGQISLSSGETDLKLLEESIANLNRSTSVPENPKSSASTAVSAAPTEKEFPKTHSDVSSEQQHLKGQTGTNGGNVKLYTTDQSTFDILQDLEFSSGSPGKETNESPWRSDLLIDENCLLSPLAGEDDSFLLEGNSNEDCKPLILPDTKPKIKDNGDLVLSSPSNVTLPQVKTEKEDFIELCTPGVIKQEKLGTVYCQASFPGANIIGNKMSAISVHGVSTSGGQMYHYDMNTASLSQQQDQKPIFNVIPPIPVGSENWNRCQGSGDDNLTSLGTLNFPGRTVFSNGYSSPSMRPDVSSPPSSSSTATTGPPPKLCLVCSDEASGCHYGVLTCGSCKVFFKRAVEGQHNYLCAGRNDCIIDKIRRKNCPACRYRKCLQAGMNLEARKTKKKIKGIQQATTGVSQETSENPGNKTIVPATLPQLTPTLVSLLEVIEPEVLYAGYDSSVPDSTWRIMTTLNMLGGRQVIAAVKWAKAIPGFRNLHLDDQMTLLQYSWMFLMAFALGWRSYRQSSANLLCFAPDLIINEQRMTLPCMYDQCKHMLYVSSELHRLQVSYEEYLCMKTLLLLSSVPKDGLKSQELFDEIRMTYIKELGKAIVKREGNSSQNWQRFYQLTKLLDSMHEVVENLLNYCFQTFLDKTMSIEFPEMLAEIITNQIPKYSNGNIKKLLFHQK
Summary of the method: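 Multiplexed TRANS reporter system, HepG2; 24 h exposure; RNA → oligo(dT) RT → reporter-specific PCR → 6-FAM primer extension → HpaI cut → CE fluorescence. Gain-of-signal vs DMSO.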

[3] = target: Bile acid receptor (Homo sapiens) (UniProt Q96RI1); experiment: ATG_FXR_TRANS: Attagene TRANS-FACTORIAL HepG2 Assay for Farnesoid X Receptor (FXR) (AID 2282979); conditions: HepG2 Attagene TRANS FXR-GAL4 reporter transcription;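 further: hits raise reporter mRNA above DMSO so AC50 marks FXR activation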
Chain of Bile acid receptor (Homo sapiens) (Q96RI1 whole entry, looked up, the tested form may be a part): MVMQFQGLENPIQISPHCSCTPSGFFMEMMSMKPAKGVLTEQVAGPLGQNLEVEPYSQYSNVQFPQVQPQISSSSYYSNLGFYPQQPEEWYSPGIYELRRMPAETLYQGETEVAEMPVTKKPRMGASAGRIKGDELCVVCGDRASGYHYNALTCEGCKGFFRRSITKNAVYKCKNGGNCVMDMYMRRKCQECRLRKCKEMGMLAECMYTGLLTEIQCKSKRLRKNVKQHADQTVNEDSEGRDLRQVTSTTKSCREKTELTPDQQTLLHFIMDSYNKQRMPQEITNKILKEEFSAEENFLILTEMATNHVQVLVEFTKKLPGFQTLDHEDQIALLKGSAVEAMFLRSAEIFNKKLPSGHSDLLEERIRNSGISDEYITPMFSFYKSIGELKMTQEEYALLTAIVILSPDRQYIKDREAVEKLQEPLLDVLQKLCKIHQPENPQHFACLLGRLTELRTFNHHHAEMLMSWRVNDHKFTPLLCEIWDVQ
Summary of the method: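 After 24 h chemical treatment of transfected HepG2 cells, GAL4-UAS reporter transcripts driven by an exogenous FXR-GAL4 fusion were measured by RT-PCR and capillary electrophoresis. Increases over DMSO were fitted.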

[4] = ATG_M_32_TRANS: Attagene TRANS-FACTORIAL HepG2 Assay for M32 Transcription Factor (Internal Marker) (AID 2282984); conditions: HepG2 Attagene TRANS M32 internal marker reporter;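 further: transcript level of a background control reporter unit measured by RT-PCR and capillary electrophoresis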
Summary of the method: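 Cell-based TRANS-format assay in HepG2: exogenous chimeric GAL4 reporter units transiently expressed, compounds applied 24 h. Reporter mRNA detected by RT-PCR plus capillary electrophoresis; this readout is an internal background marker.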

[5] = target: Nuclear receptor subfamily 4 group A member 2 (Homo sapiens) (UniProt P43354); experiment: ATG_NURR1_TRANS: Attagene TRANS-FACTORIAL HepG2 Assay for human Nuclear Receptor Related Protein 1 (NURR1) (AID 2282985); conditions: HepG2 Attagene TRANS reporter, mRNA readout
Chain of Nuclear receptor subfamily 4 group A member 2 (Homo sapiens) (P43354 whole entry, looked up, the tested form may be a part): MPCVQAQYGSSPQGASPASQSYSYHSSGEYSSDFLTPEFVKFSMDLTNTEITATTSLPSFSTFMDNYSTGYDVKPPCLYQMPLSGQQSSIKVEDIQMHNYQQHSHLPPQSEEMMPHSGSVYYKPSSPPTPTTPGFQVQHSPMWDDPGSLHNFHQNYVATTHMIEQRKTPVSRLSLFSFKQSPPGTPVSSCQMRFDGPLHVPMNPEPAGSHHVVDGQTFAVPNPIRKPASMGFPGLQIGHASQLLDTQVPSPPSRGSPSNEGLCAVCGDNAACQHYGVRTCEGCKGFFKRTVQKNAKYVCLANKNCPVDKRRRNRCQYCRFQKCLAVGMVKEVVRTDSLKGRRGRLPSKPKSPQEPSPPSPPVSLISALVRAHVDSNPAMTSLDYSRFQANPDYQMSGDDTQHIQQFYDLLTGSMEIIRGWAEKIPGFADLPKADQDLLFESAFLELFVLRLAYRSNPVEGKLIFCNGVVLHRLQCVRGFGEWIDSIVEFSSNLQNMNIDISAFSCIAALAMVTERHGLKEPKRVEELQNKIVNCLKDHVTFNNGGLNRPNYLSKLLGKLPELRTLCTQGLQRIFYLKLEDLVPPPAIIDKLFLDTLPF
Summary of the method: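 Measures transcriptional activation by an exogenous NR-Gal4 chimera in transfected HepG2 liver cells. After 24 h, reporter RNA is reverse-transcribed, amplified and resolved by capillary electrophoresis; DMSO defines baseline.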

[6] = target: Transcriptional activator Myb (Homo sapiens) (UniProt P10242); experiment: ATG_Myb_CIS: Attagene CIS-FACTORIAL HepG2 Assay for human Myeloblastosis (Myb) Proto-Oncogene Transcription Factor (AID 2282986; active means hit-call score of the fitted dose curve at least 0.9, where 1 is the maximum; inactive means score below 0.9); conditions: HepG2 Attagene CIS-FACTORIAL Myb reporter transcription; actives raise or lower the signal
Chain of Transcriptional activator Myb (Homo sapiens) (P10242 whole entry, looked up): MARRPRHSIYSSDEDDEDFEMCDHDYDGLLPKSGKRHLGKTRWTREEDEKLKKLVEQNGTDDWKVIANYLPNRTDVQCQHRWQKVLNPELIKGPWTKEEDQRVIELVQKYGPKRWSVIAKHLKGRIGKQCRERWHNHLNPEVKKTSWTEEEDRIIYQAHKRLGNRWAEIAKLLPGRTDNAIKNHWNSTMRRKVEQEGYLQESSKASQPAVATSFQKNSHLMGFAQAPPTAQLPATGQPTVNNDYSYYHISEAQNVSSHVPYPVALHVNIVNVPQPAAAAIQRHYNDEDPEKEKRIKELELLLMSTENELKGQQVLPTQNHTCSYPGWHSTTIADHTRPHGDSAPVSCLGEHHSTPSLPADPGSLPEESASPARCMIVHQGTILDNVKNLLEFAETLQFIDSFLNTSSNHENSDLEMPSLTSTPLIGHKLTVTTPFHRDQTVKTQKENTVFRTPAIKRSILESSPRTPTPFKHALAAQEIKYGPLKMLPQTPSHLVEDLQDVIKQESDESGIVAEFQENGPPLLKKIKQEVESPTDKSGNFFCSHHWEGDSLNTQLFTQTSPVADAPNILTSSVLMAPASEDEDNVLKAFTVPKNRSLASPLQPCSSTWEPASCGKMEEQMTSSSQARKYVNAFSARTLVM
Summary of the method: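 Endogenous transcription factor activity at a Myb-responsive cis element is reported in human liver HepG2 cells after 24 h chemical treatment. Reporter mRNA is detected by RT-PCR and capillary electrophoresis fluorescence, with DMSO as baseline.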

[7] = target: Oxysterols receptor LXR-alpha (Homo sapiens) (UniProt Q13133); experiment: ATG_LXRa_TRANS: Attagene TRANS-FACTORIAL HepG2 Assay for human Liver X Receptor alpha (LXRa) (AID 2282980); conditions: HepG2 Attagene TRANS reporter, LXRa transactivation
Chain of Oxysterols receptor LXR-alpha (Homo sapiens) (Q13133 whole entry, looked up, the tested form may be a part): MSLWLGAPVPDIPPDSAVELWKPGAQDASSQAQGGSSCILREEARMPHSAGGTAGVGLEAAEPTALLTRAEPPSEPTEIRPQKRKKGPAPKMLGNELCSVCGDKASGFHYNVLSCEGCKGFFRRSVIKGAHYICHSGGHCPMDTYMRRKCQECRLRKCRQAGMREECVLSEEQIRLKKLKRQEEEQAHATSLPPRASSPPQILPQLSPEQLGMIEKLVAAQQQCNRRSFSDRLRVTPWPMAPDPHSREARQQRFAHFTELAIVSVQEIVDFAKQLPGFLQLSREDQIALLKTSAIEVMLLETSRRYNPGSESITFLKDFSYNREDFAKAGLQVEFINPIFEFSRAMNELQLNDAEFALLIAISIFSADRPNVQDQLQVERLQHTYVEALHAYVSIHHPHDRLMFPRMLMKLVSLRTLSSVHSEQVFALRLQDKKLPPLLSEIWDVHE
Summary of the method: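 In this multiplexed TRANS system, compounds act on HepG2 cells carrying GAL4-UAS reporter units and a receptor-GAL4 fusion for 24 h. Induced reporter RNA is amplified, fluorescently labelled and sized by capillary electrophoresis, with DMSO as baseline.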

[8] = target: Oxysterols receptor LXR-beta (Homo sapiens) (UniProt P55055); experiment: ATG_LXRb_TRANS: Attagene TRANS-FACTORIAL HepG2 Assay for human Liver X Receptor beta (LXRb) (AID 2282981); conditions: HepG2 Attagene TRANS GAL4-LXRb reporter, mRNA
Chain of Oxysterols receptor LXR-beta (Homo sapiens) (P55055 whole entry, looked up, the tested form may be a part): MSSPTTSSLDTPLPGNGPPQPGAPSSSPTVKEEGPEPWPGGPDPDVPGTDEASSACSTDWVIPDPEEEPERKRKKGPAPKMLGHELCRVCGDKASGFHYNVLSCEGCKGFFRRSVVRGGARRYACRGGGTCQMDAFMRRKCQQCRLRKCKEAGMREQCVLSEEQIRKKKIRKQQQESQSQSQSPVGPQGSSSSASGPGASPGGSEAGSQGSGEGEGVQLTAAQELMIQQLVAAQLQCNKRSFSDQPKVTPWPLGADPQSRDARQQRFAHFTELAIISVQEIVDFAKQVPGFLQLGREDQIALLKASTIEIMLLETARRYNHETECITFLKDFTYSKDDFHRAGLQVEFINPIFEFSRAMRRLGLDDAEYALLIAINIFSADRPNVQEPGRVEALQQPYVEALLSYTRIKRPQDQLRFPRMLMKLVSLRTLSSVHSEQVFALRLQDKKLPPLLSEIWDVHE
Summary of the method: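 After 24 h of chemical treatment, transfected HepG2 cells yield total RNA; reporter cDNA is PCR-amplified, FAM-labelled, HpaI-cut and run on capillary electrophoresis. Signal reflects chimeric LXRb-Gal4 activity on GAL4-UAS reporters.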

[9] = ATG_M_06_TRANS: Attagene TRANS-FACTORIAL HepG2 Assay for M06 Transcription Factor (Internal Marker) (AID 2282983); conditions: HepG2 Attagene TRANS M06 internal marker reporter;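 further: reporter transcript level by RT-PCR then capillary electrophoresis fluorescence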
Summary of the method: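 Multi-reporter-transfected HepG2, 24 h treatment; reporter transcripts quantified via RT-PCR, primer-extension labelling and CE. DMSO-normalized gain-of-signal fit.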

[10] = target: Hepatocyte nuclear factor 4-alpha (Homo sapiens) (UniProt P41235); experiment: ATG_HNF4a_TRANS: Attagene TRANS-FACTORIAL HepG2 Assay for human Hepatocyte Nuclear Factor 4 alpha (HNF4a) (AID 2282982); conditions: HepG2 HNF4a transactivation reporter, mRNA readout
Chain of Hepatocyte nuclear factor 4-alpha (Homo sapiens) (P41235 whole entry, looked up): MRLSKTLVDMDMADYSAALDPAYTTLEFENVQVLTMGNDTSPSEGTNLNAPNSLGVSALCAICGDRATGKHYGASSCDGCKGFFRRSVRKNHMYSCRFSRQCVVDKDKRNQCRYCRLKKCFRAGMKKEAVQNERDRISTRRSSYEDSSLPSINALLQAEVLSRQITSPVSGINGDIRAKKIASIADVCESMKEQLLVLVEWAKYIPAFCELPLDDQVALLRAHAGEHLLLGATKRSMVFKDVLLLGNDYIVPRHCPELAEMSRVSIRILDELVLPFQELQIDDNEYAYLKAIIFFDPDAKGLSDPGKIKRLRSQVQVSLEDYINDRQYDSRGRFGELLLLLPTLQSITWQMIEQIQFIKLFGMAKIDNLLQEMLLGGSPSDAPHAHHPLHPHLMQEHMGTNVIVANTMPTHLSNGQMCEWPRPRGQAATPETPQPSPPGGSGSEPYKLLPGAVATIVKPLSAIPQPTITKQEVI
Summary of the method: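 Multiplexed reporter assay: transfected HepG2, 24 h exposure, total RNA → oligo(dT) RT → PCR → 6-FAM extension → HpaI digest → CE fluorescence. DMSO = negative control.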

Measured: AC50

CCCCC1C(=O)N(c2ccccc2)N(c2ccccc2)C1=O
inactive: [1] | [2] | [3] | [4] | [5] | [6]

COC(=O)CC(C)CCC=C(C)C (stereo unspecified)
inactive: [1] | [2] | [3] | [7] | [8] | [4]

CC(C)(c1ccccc1)c1ccc(Nc2ccc(C(C)(C)c3ccccc3)cc2)cc1
not listed: [3] | [4] | [10]
inactive: all other assays above

C=Cc1ccc(OC(C)=O)cc1
inactive: [1] | [2] | [9] | [4] | [5] | [6]

O=C(O)C(F)(F)C(F)(F)C(F)(F)C(F)(F)C(=O)O
inactive: [1] | [3] | [5] | [6]

O=S(=O)(O)c1ccc(Nc2nc(Nc3ccc(C=Cc4ccc(Nc5nc(Nc6ccc(S(=O)(=O)O)cc6)nc(N(CCO)CCO)n5)cc4S(=O)(=O)O)c(S(=O)(=O)O)c3)nc(N(CCO)CCO)n2)cc1
not listed: [3] | [7] | [8]
inactive: all other assays above

CC(C)(CO)C(O)C(=O)NCCCO (stereo unspecified)
not listed: [2] | [4] | [8]
inactive: all other assays above

COc1ccc(C(=O)/C(Br)=C\C(=O)O)cc1
not listed: [2] | [7] | [10]
inactive: all other assays above

C=C(C)C1CC=C(C)C(OC(C)=O)C1 (stereo unspecified)
inactive: [1] | [2] | [4]

CCCCNC(=S)NCCCC
inactive: [1] | [3] | [10] | [9] | [4] | [6]

COC(OC)(C(=O)c1ccccc1)c1ccccc1
not listed: [3] | [7] | [8]
inactive: all other assays above

CO[Si](C)(C)OC
active: [6] 151 µM
inactive: [1] | [2] | [10] | [9] | [4]

CCCCCCOC(=O)CCCCC(=O)OCCCCCC
inactive: [1] | [3] | [8] | [9] | [6]

CCC(=O)C1CC(C(C)C)CC=C1C (stereo unspecified)
inactive: [1] | [2] | [9] | [6]

CC(C)c1cccc(C(C)C)c1N
not listed: [3] | [7]
inactive: all other assays above

CC(Cl)COP(=O)(OCC(C)Cl)OCC(C)Cl (stereo unspecified)
not listed: [3] | [7] | [9]
inactive: all other assays above

O=C(O)c1cc(O)c2ccccc2c1O
active: [5] 1.1 µM | [6] 57.4 µM
not listed: [3] | [7]
inactive: all other assays above

CCCCC(CC)COS(=O)(=O)O (stereo unspecified)
inactive: [1] | [3] | [10] | [9] | [4] | [6]

CC(C)c1ccc2ncccc2c1
inactive: [1] | [3] | [9] | [6]

CCOC(=O)/C=C\C(=O)OCC
not listed: [3] | [7] | [9]
inactive: all other assays above

C=C(C)OC(C)=O
not listed: [3]
inactive: all other assays above

O=C(Cl)c1c(Cl)c(Cl)c(C(=O)Cl)c(Cl)c1Cl
not listed: [4] | [8]
inactive: all other assays above

CCCCCCCC(=O)OCC
inactive: [1] | [3] | [8] | [5] | [6]

CC(=O)OC1CCCCC1
inactive: [1] | [2] | [3] | [9] | [4] | [6]

CCN(CC)c1cccc(C)c1
not listed: [3] | [9]
inactive: all other assays above

CC1C(C)(C)C2=C(C(=O)CCC2)C1(C)C (stereo unspecified)
inactive: [1] | [2] | [8] | [4] | [5] | [6]

CCOC(=O)C1=NN(c2ccc(Cl)cc2Cl)C(C)(C(=O)OCC)C1 (stereo unspecified)
inactive: [1] | [3] | [4] | [6]
active: [5] 168 µM

CCC1(C)C(=O)N(Cl)C(=O)N1Cl (stereo unspecified)
inactive: [1] | [2] | [10] | [4] | [5]

Cc1c(O)cccc1O
inactive: [1] | [3] | [8] | [10] | [5] | [6]

[Cl][Sc]([Cl])[Cl]
inactive: [1] | [2] | [8] | [10] | [6]

CN(C)c1ccc2nc3ccc(=[N+](C)C)cc-3sc2c1
not listed: [2] | [4] | [7]
inactive: all other assays above

CC1=CP(=O)(c2ccccc2)CC1 (stereo unspecified)
inactive: [1] | [2] | [3] | [5] | [6]

From PubChem BioAssay (EPA / NIEHS)
